# FMDV inh: High Throughput Screening for Foot and Mouth Disease Virus Antivirals | FMDV antiviral cell-based qHTS | Potency, µM (highest dose often 57.9 µM), inactives show top-dose activity change, negative = inhibition, actives largely listed as inhibitors | 410,000 compounds, 1.2% hits; calls by dose curve; tested in HEK293T cells; further: read-out not given here; potency means the concentration at half of the fitted maximal effect; nearly all actives have a fitted effect of over 45% in size
# VACV mCherry inh: qHTS for Stage-Specific Inhibitors of Vaccinia Orthopoxvirus: mCherry Reporter Primary qHTS; Vaccinia virus mCherry reporter infection, fluorescence; Potency, µM (top dose mostly 36.5 µM), without a hit: top-dose activity change, negative = inhibition, most hits filed as inhibitors; 310,000 compounds, 0.63% hits; calls by dose curve; tested in A549 cells; further: potency means the concentration at half of the fitted maximal effect; nearly all actives have a fitted effect of over 35% in size
# HCMV inh: qHTS Assay for inhibitors of the human cytomegalovirus (HCMV) | HFF cells, HCMV-luciferase reporter, 72 h; stronger effect = lower value | activity change, negative = inhibition, % at 57.5 µM | 410,000 compounds, 4.5% hits; in the data active means activity change below about -60%; inconclusive means no clear call, values can overlap the other calls; inactive means above about -39%
#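 After 16 h attachment at 37C, HFF cells received test compound and HCMV-luciferase (1 PFU/cell); reporter luminescence read 72 h later, data normalized against buffer-only and known inhibitor Salinomycin.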
# HCV inhibitor: qHTS Assay for Inhibitors of Hepatitis C Virus (HCV); AID 651820, 2012; 340,000 compounds, 3.4% hits; Potency, µM (series often up to 41.8 µM), inactives show at the top dose activity change, negative = inhibition, usual class: inhibitors; Huh7.5.1 HCVcc-Cre infection, luciferase reporter, 44 h; further: potency means the concentration at half of the fitted maximal effect
#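 HCVcc-Cre virus at an moi near 0.5 was added right after compound to cells cultured 4 h from seeding (1,000 cells/well). Luciferase activity was determined 44 h later, 15 min after substrate addition at RT.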
# VACV Venus inh: qHTS for Stage-Specific Inhibitors of Vaccinia Orthopoxvirus: Venus Reporter Primary qHTS | Vaccinia virus Venus reporter expression, fluorescence | Potency, µM (doses to about 36.5 µM), inactives show top-dose activity change, negative = inhibition, usual class: inhibitors | 330,000 compounds, 0.46% hits | AID 720580, 2013; calls by dose curve; tested in A549 cells; further: potency means the concentration at half of the fitted maximal effect; nearly all actives have a fitted effect of over 30% in size
# FBPA Giardia inh: qHTS Assay for Inhibitors of Fructose-1,6-bisphosphate Aldolase from Giardia Lamblia; A8B2U2; purified Giardia FBPA; Potency, µM (top dose mostly 59.6 µM), for inactives: at the highest dose activity, negative = inhibition, hits mostly inhibitors; 290,000 compounds, 0.71% hits; AID 2451, 2010; further: potency means the concentration at half of the fitted maximal effect; nearly all actives have a fitted effect of over 55% in size
# Target sequence (A8B2U2 whole entry, looked up): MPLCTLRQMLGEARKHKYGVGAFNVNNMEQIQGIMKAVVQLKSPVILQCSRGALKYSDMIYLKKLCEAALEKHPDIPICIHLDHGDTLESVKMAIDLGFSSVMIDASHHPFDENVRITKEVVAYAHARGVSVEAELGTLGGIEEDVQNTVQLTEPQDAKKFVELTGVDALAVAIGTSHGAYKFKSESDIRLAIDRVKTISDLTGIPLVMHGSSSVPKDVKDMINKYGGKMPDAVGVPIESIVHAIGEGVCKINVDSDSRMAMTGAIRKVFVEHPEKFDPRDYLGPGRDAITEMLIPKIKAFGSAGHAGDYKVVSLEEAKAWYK
#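 40 nM FBPA preincubated 10 min at RT with compound (up to 57.5 uM final), then substrate plus GAPDH/TPI/NAD/arsenate coupling and diaphorase/resazurin added. Fluorescence read after 20 min at RT, 525/598 nm.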
# * marks the source's active call; other numbers are inactive results; i = inactive; ? = inconclusive; . = not tested or not shown; [ ] = dose if it differs, or a comment. Shown are actives, neighbours in structure and some others; about 7.5% of the full set was active somewhere. Unless noted, the call rests on the fitted dose curve; in most records, active means well fitted curve in the direction sought with a large enough effect; inconclusive means small, poorly fitted or top-dose-only effect, or another doubt; inactive means no such curve, though single readings can be large; an effect the other way counts as inactive or inconclusive. On the % scale 0 is the no-effect control and ±100 the full control effect.
SMILES,FMDV inh,VACV mCherry inh,HCMV inh,HCV inhibitor,VACV Venus inh,FBPA Giardia inh
C=CCn1c(C)cc(C(=O)CN2NS(=O)(=O)c3ccccc3C2=O)c1C,5%,-17%,-74*,?,-18%,-1%
CCN(CC)CCCC(C)Nc1nccc2c(Cl)cccc12 (stereo not drawn),-18%,-21%,-35,10µM*,?,.
N=c1c(C(=O)NCc2ccc(F)cc2)cc2c(=O)n3ccccc3nc2n1Cc1ccco1,?,-18%,32,1µM*,-4%,0%
CCOC(=O)c1cc(S(=O)(=O)N2CCN(c3ccc(OC)cc3)CC2)[nH]n1,32%,-12%,-112*,.,-8%,.
COc1cc(CN2CC(=O)N(c3ccc(C)cc3)C2=S)cc(OC)c1OC,-20%,?,31,?,-16%,7%
COc1cccc(NC(=O)Cn2c(=O)n(CCC(=O)NCc3ccccc3OC)c(=O)c3ccccc32)c1,-7%,-13%,-10,.,-6%,.
Cc1ccc2c(c1)N(C(=O)CCC(=O)NCCCN1CCOCC1)CC(C)O2 (stereo not drawn),-20%,6%,-65*,11%,7%,2%
O=C1c2cccc3cccc(c23)C(=O)N1/N=C/c1ccc(O)cc1O,0%,1%,-10,-1%,-2%,-2%
c1ccc(CNc2ncnc3sc4c(c23)CCCC4)nc1,?,-12%,?,?,-13%,0%
Cc1ccc(OCC(=O)Nc2c(C)nn(-c3ccccc3)c2C)c(Br)c1,40µM*,i,-40,?,-20%,.
O=[N+]([O-])c1ccc(N/N=C2\CC3CC=CC23)cc1 (stereo not drawn),40%,.,-13,22µM*,.,4%
CCOC(=O)c1c(C)oc2ncnc(N3CCN(c4ccccc4F)CC3)c12,32µM*,-8%,-15,.,2%,.
Cc1cc2n(n1)C(c1ccccc1)Nc1ccccc1-2 (stereo not drawn),5%,.,19,25µM*,.,-1%
CCOc1ccccc1N1C(=O)c2ccccc2N/C1=C\N1CCN(C(=O)c2ccco2)CC1,.,-9%,.,.,-23%,.
CCOC(=O)[C@]12Cc3ccccc3[C@H]1N(CCC(=O)OC)C(=O)c1ccccc12,?,-17%,-98*,.,-13%,.
O=C(O)CCc1ccc(-c2cccs2)n1CC1CCCO1 (stereo not drawn),15%,.,-24,-2%,.,8%
O=C(c1ccc(Cl)c(S(=O)(=O)N2CCc3ccccc32)c1)N1CCN(c2ccccc2O)CC1,?,-16%,-39,?,-25%,.
O=C(NCc1ccccc1)C1C(=O)Nc2ccccc2C(=O)N1c1ccc2c(c1)OCCO2 (stereo not drawn),18%,-6%,24,.,10%,.
CCCCCc1cc(=O)oc2c(C(CCN3CCCC3)c3cc(OC)c(OC)c(OC)c3)c(OC)cc(OC)c12 (stereo not drawn),?,14µM*,-28,?,16µM*,-26%
C=CCN(c1ccccc1)S(=O)(=O)c1cccc(C(=O)N2CCCC2)c1,20%,-1%,-26,-8%,-21%,.
O=C(c1cccnc1)C1CCCN(Cc2ccc3c(c2)CN(C(=O)c2cccs2)CCO3)C1 (stereo not drawn),-5%,-11%,.,.,-17%,.
O=C(COC(=O)c1cc([N+](=O)[O-])ccc1NCCO)Nc1ccc2c(c1)OCO2,?,-14%,-9,11µM*,-5%,-10%
Cc1ccc2c(c1)nnn2C1CCN(S(=O)(=O)c2ccc(C(=O)N(C)C)cc2)CC1,?,.,6,?,.,-4%
Cc1ccc(NC(=O)C(=O)Nc2ccc(C)cn2)nc1,19%,-9%,38,8%,-13%,1%
COc1ccc2c(c1)C/C(=C\c1ccc(N(C)C)cc1)C2=O,.,-24%,.,.,48%,.
SMILES,FMDV inh,VACV mCherry inh,HCMV inh,HCV inhibitor,VACV Venus inh,FBPA Giardia inh
COc1ccc(NC(=O)c2ccc3c(c2)NC(=O)CS3)cc1,31%,.,7,?,.,.
O=C(CSc1ccccc1)N1CCc2c([nH]c3ccccc23)C1c1ccc(Cl)cc1 (stereo not drawn),-17%,-14%,-31,.,-7%,.
[O-][n+]1ccc(C(O)c2ccccc2)cc1 (stereo not drawn),-9%,.,38,15%,.,7%
COCCCNC(=O)c1c[nH]c2ccc(S(=O)(=O)N3CCc4ccccc43)cc2c1=O,?,?,0,?,?,1%
CC(C)(C)[C@H]1CCC(=O)N(CCSc2ccc(Br)cc2)CC1,.,-17%,.,.,-14%,.
CS(=O)(=O)Nc1cccc(C2=NN(C(=O)c3cccc([N+](=O)[O-])c3)C(c3cccs3)C2)c1 (stereo not drawn),-10%,.,-17,?,.,-11%
O=C(Nc1ccc(F)cc1F)c1cccc(C(=O)Nc2ccc(F)cc2F)n1,-10%,-5%,-99*,-15%,-19%,-3%
C#CCN1C(=O)[C@@H](C)[C@@](C#N)(C(=O)OC)[C@H]1c1ccc(OC)cc1,.,.,1,.,.,.
C=CCOc1ccc2c(c1)C(=NO)c1cc(OCC=C)ccc1-2,-20%,.,-19,?,.,0%
O=C(NC(=S)Nc1ccc(CN2CCOCC2)cc1)c1ccc(-c2cccc(Cl)c2)o1,35µM*,.,?,14µM*,.,-12%
CC1CCc2c(sc(NC(=O)CSc3nc(N)cc(=O)[nH]3)c2C(N)=O)C1 (stereo not drawn),?,-21%,-37,-22%,-9%,.
O=C(COc1ccc(Nc2ccccc2)cc1)OCC(=O)N1CCCCC1,-7%,.,0,10%,.,0%
Cc1cccc(C)c1OCC(O)CN1CCN(c2ccccn2)CC1 (stereo not drawn),2%,i,-21,24%,-9%,-7%
O=S(=O)(c1ccccc1)N1CCN=C1SCc1ccc(Cl)c(Cl)c1,-24%,-13%,-74*,?,?,-8%
CCOC(=O)c1c(C)nc2c(c1-c1ccccc1)C(=O)c1ccccc1-2,7%,?,-101*,?,?,1%
O=C(N/N=C\c1ccc([N+](=O)[O-])o1)c1cncc(Br)c1,?,?,-83*,22µM*,?,?
CC(NC(=O)Cc1ccc(-c2ccccc2)cc1)c1ccccc1 (stereo not drawn),-13%,-13%[1.46 µM],-28,14µM*,-27%,2%
O=[N+]([O-])c1ccc(CS(=O)(=O)c2ncn[nH]2)cc1,-10%,i,-7,3%,-8%,?
COc1ccc(C(=O)OCC(=O)c2ccc(CNC(C)=O)s2)cc1,41%,-10%,-15,39%,-6%,.
CCCCCCCC(=O)C(C)C(=O)N(C)[C@H](Cc1ccc(OC)cc1)C(=O)N(C)[C@H](C(N)=O)C(C)C (stereo partly drawn),0%,0%,15,0.56µM*,-6%,.

# Screens from PubChem.
